Hit rate of the full screen: of about 85,000 compounds, about 440 (0.52%) showed an effect of 50% or more. The sample as a whole holds a higher share of strong results than the screen did.
Assay: In vitro enzyme assay to detect hydrolysis of chlorophenol red-beta-D-[…] directly proportional to the number of Toxoplasma stably expressing beta-galactosidase
Format: functional, organism-based, Toxoplasma gondii
Set-up: scale not given: in the data most compounds retested in dose-response had high values

Row | SMILES | Percent Effect (50 µM) [%] | Percent Effect (10 µM) [%]
1 | CN(C)c1cc(CNC(=O)c2cnccn2)ccn1 |  | 21.24
2 | Cc1nn(C)c2c(=O)n(Cc3ccc(Cl)cc3)nnc12 |  | 71.45
3 | NC(=O)NC(=O)CSc1ncccn1 | -2.425 | 
4 | COc1cccc(CO)c1C | -13.36 | 
5 | CC(=O)c1c(C)nn(CC(=O)Nc2ccc(Br)cc2)c1C |  | 96.91
6 | CCn1nc(C)c2nc(C)nc(NCCCn3cccn3)c21 |  | 20.67
7 | COCCN(C)Cc1ccnc(N)c1 | -7.11 | 
8 | CCc1nc(C2CCCN2CC(=O)Nc2nncs2)no1 (centres undefined) |  | 2.118
9 | O=C(CN1CCn2ccnc2C1)Nc1ccc(Cl)cn1 | -8.564 | 
10 | CCC(N)c1ccccc1OCC(=O)N(C)C (centres undefined) | -2.206 | 
11 | CC(=O)c1cccc(OCC(=O)NC2CCCC2)c1 | -4.665 | 
12 | CC(CCO)CNS(=O)(=O)c1ccccc1F (centres undefined) | 13.76 | 
13 | CNC(=O)[C@@H]1CSCN1c1ccc(C(F)(F)F)cn1 | 98.68 | 
14 | Cc1cc(C(=O)Nc2cn(C)cc(Br)c2=O)[nH]n1 | -6.695 | 
15 | CC(C(=O)Nc1sccc1C(N)=O)N(C)CCOc1ccccc1 (centres undefined) |  | 66.89
16 | CC(C#N)CSc1ccccc1NCC(=O)NC1CCCCC1 (centres undefined) |  | -5.31
17 | OCCNCCNCc1ccc(-c2cccc(Cl)c2)o1 | 71.47 | 
18 | O=C(Nc1ccccn1)N1CCCN(C2CC2)CC1 | 3.024 | 
19 | COC(=O)c1ccc2c(-c3ccnc(NCCO)n3)c[nH]c2c1 |  | 29.45
20 | CCOc1ccc(NC(=O)NC2CCS(=O)(=O)C2)cc1 (centres undefined) | 3.188 | 
21 | NCC(O)c1ccc(-c2ccccc2)cc1 (centres undefined) | 100.3 | 
22 | Nc1nccc(N2CCC(c3cc(Cc4ccccc4)n[nH]3)CC2)n1 |  | 46.75
23 | COCCn1cc(CNC(=O)NCC(F)F)cn1 | -9.663 | 
24 | CCc1ccc(-c2cc(C(F)(F)F)nc(N3CCC(N)CC3)n2)cc1 |  | 99.66
25 | CN1CCc2[nH]nc(C(=O)N3CCC4(CCCO4)CC3)c2C1 |  | 1.903

Row | SMILES | Percent Effect (50 µM) [%] | Percent Effect (10 µM) [%]
26 | CCn1ccnc1C(C)N (centres undefined) | 1.366 | 
27 | O=C([C@@H]1CCCN1)N1CCCC1c1cccnc1 (some centres undefined) | -9.249 | 
28 | Cn1cc(C(O)CN)cn1 (centres undefined) | 1.018 | 
29 | CN(C)c1ncc2c(n1)CCCC2NC(=O)C1CC1 (centres undefined) |  | 7.926
30 | CSCc1ccc(C(=O)N2CC(CC(N)=O)C2)cc1 | -6.52 | 
31 | CC(C)NC(=O)CNCc1ccc(Br)o1 | 0.3067 | 
32 | COc1ccccc1C1(CNc2snc(Cl)c2C#N)CCCC1 |  | 2.513
33 | O=C(COc1ccc(F)cc1)Nc1ccon1 | -3.156 | 
34 | C[C@@H]1CN(C(=O)c2ccc(=O)[nH]c2)C[C@]1(C)O | 3.055 | 
35 | COCc1nn(Cc2ccccc2Cl)c(=O)o1 | 10.13 | 
36 | c1ccc(COCc2nc(C3CCCNC3)no2)cc1 (centres undefined) | -2.705 | 
37 | CCn1c(NCc2ccccc2)nc2c(C)nn(C)c2c1=O |  | 72.53
38 | CCN1C[C@H](NC(=O)c2cccn2C(C)C)[C@@H](OC)C1 | -5.083 | 
39 | CN(Cc1cccnc1)C(=O)c1cccc(Cl)c1 | 11.97 | 
40 | CCNc1ncc2c(n1)CN(c1ccc(Cl)cc1)C2=O |  | 65.79
41 | CC(C)C(=O)N1CCN(c2ncnc3cc4c(cc23)OCCO4)CC1 |  | 49.63
42 | COc1ccc(C(=O)CNC(=O)c2nc(Cl)sc2C(C)C)cc1 |  | 18.25
43 | NC(=O)[C@@H]1Cc2ccccc2CO1 | 9.404 | 
44 | CCn1nc(C)c2nc(C(C)C)nc(NCCCO)c21 |  | 1.913
45 | O[C@@H]1CN(Cc2ccccc2)C[C@@H]1O | 8.775 | 
46 | COCCN(Cc1cccs1)C(=O)CC1CCNC1 (centres undefined) | 11.69 | 
47 | CSC(C)C(=O)Nc1ccc(Cl)c(C(=O)N(C)C)c1 (centres undefined) | 8.458 | 
48 | O=C1CC[C@@H](CO)N1 | -0.2195 | 
49 | Cc1[nH]/c(=N\C(=O)c2csc(NC3CC3)n2)sc1C |  | -0.3064
50 | CN(C)S(=O)(=O)c1ccc(-c2nc(C#N)c(NC(C)(C)C)o2)o1.Cl |  | 91.6

Row | SMILES | Percent Effect (50 µM) [%] | Percent Effect (10 µM) [%]
51 | COCCCNC(=O)Nc1cnn(C)c1 | 3.712 | 
52 | NCCNc1nc2ccccc2s1 | 19.92 | 
53 | Cc1n[nH]c(SCCNC(=O)CC2C=CS(=O)(=O)C2)n1 (centres undefined) | 9.381 | 
54 | CCC(=O)N1CCCN(C(=O)C(N)C(C)(C)C)CC1 (centres undefined) | 9.824 | 
55 | CNCC(=O)Nc1cc(F)cc(F)c1 | 12.71 | 
56 | NC(=O)C1CCN(CC(=O)Nc2ccc(F)cc2)CC1 | -2.359 | 
57 | NC1CCN(c2ccc(C(F)(F)F)cn2)CC1 | 7.702 | 
58 | c1csc(-c2noc(C3CCCOC3)n2)c1 (centres undefined) |  | -3.059
59 | NCC(CO)Cc1ccsc1 (centres undefined) | -1.079 | 
60 | CC(C)CC(NC(=O)c1ccc(Cl)cc1)C(N)=O (centres undefined) | 23.98 | 
61 | CCn1c(NCC2CCCO2)nc2c(C)nn(C)c2c1=O (centres undefined) |  | 22.67
62 | CCc1ccc(CN2CCCn3c(nc(Cn4ccnc4)cc3=O)C2)o1.O=C(O)C(F)(F)F.O=C(O)C(F)(F)F |  | 1.534
63 | NCCC1CCN(C(=O)Nc2cc(F)cc(F)c2)CC1 | -1.616 | 
64 | COc1ccc(C(C)N(C)Cc2c(C3CC3)[nH]c3ncccc23)cc1.Cl (centres undefined) |  | 65.16
65 | COCC(=O)N1CCN(CCC(C)C)CC1 | 7.319 | 
66 | COCCNc1cc(C)nn2cnnc12 |  | 70.24
67 | CC(C1CCN(Cc2c[nH]cn2)CC1)N1CCCC1 (centres undefined) | 21.18 | 
68 | Cc1nc(NCc2ccccn2)c2c(n1)c(C)nn2C |  | 13.62
69 | COCc1nn(Cc2ccc(Cl)s2)c(=O)o1 |  | 11.6
70 | COc1ccc(CN(C)C(=O)C2CC2)cc1F | 5.333 | 
71 | O=C(CCN1C(=O)CCC1=O)Nc1ccc(F)cc1 | 6.107 | 
72 | Nc1c[nH]nc1-c1ccccn1 | 64.31 | 
73 | Cc1nc(N2CCN(c3ccccc3)CC2)c2c(n1)c(C)nn2C |  | 52.19
74 | Cc1ccc(CN2CCOC(CCO)C2)c(F)c1 (centres undefined) | 1.605 | 
